Screening results deposited in PubChem by National Center for Advancing Translational Sciences (NCATS).
Hits are enriched below; roughly 15% of the tested compounds scored in any of these assays.
DT40 TDP1 CPT: growth inhibition of DT40 Tdp1-/-;hTDP1 cells with camptothecin (screen for TDP1 inhibitors); actives 12% (n = 420,000); AID 686979; Potency, µM (series often up to 46.2 µM), inactives show top-dose activity change, negative = growth inhibition, actives largely listed as inhibitors; chicken DT40 Tdp1-/-;hTDP1 cells + 20 nM CPT, ATP luminescence, 48 h; also: nearly all actives have a fitted effect of over 55% in size
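Cell growth measured by CellTiter-Glo luminescence after a minimum 48 h, 37 C compound exposure with 20 nM CPT in Tdp1-knockout DT40 cells stably expressing hTDP1, seeded 400/well; qHTS titration format.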
RORg inh: blocks mouse ROR gamma transcriptional activity. P51450. Drosophila S2 Gal4-RORgamma UAS-luciferase reporter, 20 h. Potency, µM (highest dose often 53.6 µM), inactives show at the highest dose activity change, negative = inhibition, hits mostly inhibitors. actives 5.4% (n = 310,000); also: nearly all actives have a fitted effect of over 60% in size
Target sequence (P51450 whole entry, looked up, the tested form may be a part): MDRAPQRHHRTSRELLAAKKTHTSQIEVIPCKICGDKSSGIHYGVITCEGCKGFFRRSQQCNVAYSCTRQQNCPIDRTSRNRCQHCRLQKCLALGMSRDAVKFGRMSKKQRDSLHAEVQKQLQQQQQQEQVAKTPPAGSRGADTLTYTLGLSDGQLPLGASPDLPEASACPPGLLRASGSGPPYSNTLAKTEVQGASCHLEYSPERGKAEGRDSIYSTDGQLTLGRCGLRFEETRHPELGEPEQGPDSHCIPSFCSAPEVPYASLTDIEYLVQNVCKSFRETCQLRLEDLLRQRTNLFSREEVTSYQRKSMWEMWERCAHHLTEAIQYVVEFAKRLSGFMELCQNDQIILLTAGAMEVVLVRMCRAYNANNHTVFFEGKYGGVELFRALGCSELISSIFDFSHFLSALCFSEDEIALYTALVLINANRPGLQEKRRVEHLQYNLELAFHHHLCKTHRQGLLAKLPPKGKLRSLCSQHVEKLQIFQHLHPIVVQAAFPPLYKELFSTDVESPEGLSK
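A Gal4/UAS one-hybrid system in insect cells: metallothionein-promoter Gal4–ROR gamma fusion plus Photinus luciferase reporter. Copper sulfate 700 uM final, 20 hr ambient incubation, luminescent detection after 10 min with reagent.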
VP16 counter: Gal4-VP16 reporter inhibition counter-screen. actives 3.5% (n = 310,000). Drosophila S2 Gal4-VP16 UAS-luciferase, luminescence, 20 h. Potency, µM (doses to about 53.6 µM), for inactives: top-dose activity, negative = inhibition, usual class: inhibitors;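 also: Gal4-VP16 expression switched on by copper sulfate through the metallothionein promoter; nearly all actives have a fitted effect of over 50% in size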
DT40 TDP1 no CPT: qHTS for Inhibitors of human tyrosyl-DNA phosphodiesterase 1 (TDP1): qHTS in cells in absence of CPT | actives 15% (n = 420,000) | Potency, µM (doses to about 46.2 µM), for inactives: at the top dose activity change, negative = growth inhibition, actives largely listed as inhibitors | DT40 Tdp1-/- hTDP1 cells, no CPT, ATP luminescence, 48 h; also: nearly all actives have a fitted effect of over 55% in size
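Camptothecin absent (DMSO only). Human TDP1-complemented DT40 knockout cells, 400 cells/well, 37 °C for minimum 48 hr; ATP measured via CellTiter-Glo, 30 min dark incubation, luminescence.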
ELG1 DNA repair: inhibitors of ELG1-dependent DNA repair in HEK293T cells | HEK293T ELG1-luciferase reporter, luminescence, 16 h; DNA damage induced by 5-fluorouridine | Potency, µM (titrated, usually from 46.1 µM), without a hit: at the top dose activity change, negative = inhibition, actives largely listed as inhibitors | actives 2.3% (n = 330,000) | AID 504467; also: nearly all actives have a fitted effect of over 55% in size
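Cells (2,000 per well) received 5-fluorouridine plus test compound or DMSO and were incubated 16 hr at 37 °C, 5% CO2. Luciferase activity was read by luminescence 30 min after ONE-Glo addition; signal suppression marked inhibition of damage-induced ELG1 function.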
12-LOX inh: inhibitors of human 12S-lipoxygenase ALOX12; P18054; purified 12hLO, xylenol orange hydroperoxide absorbance; Potency, µM (titrated, usually from 108 µM), without a hit: at the top dose activity change, negative = inhibition, most hits filed as inhibitors; actives 1.1% (n = 580,000); AID 1671190
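Purified human 12hLO (150 nM final) in 25 mM Hepes, 0.01% Triton X-100, pH 7.0 was preincubated 15 min at room temperature with compound. Then 40 uM arachidonic acid was added, 30 min. Hydroperoxide was read by Fe-XO absorbance ratio 573/405 nm.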
* marks the source's active call; other numbers are inactive results; ? = inconclusive; . = not tested or not shown; [ ] = another dose, or the depositor's remark. Calls follow the shape of the dose curve; as a rule, active = well fitted curve in the direction sought with a large enough effect; inconclusive = small, poorly fitted or top-dose-only effect, or another doubt; inactive = no such curve, though single readings can be large; an effect the other way counts as inactive or inconclusive. % is scaled to controls: 0 for no effect and ±100 for the full control effect; potency is read from the fitted curve at half-maximal effect.

SMILES	DT40 TDP1 CPT	RORg inh	VP16 counter	DT40 TDP1 no CPT	ELG1 DNA repair	12-LOX inh
O=C(O)c1cc(-n2c(/C=C\c3ccc(F)cc3)nc3ccccc3c2=O)ccc1Cl	15µM*	.	.	21µM*	.	7%
Cn1c(=NC(=O)CS(=O)(=O)c2ccc(F)cc2)sc2ccccc21	-22%	.	.	?	16%	-12%
O=C(O)c1cccc(-n2c(/C=C/c3ccccc3)nc3ccccc3c2=O)c1	?	0%	13%	?	15%	?
COc1ccc(CNC(=O)C2(C)CCCCC(=O)N2)cc1OC (configuration not stated)	.	.	.	.	.	4%
O=C(c1ccc(N2CCN(C(=O)c3ccccc3)CC2)cc1)c1cccc(F)c1	?	?	?	16µM*	?	-6%
Cc1nn(-c2ccccc2)c2c1C1(C(=O)N(C)c3ccccc31)C(C#N)=C(N)O2 (configuration not stated)	16µM*	11µM*	?	?	1%	?
Cc1ccc(NC(=O)/C(C#N)=C\c2ccc(-c3ccc(Cl)cc3)o2)c(C)c1	12µM*	.	.	-97%	.	1%
COc1ccc(C(=O)C(CCCCC(CN(C)C)C(=O)c2ccc(OC)cc2)CN(C)C)cc1 (configuration not stated)	21µM*	-3%	-3%	5.8µM*	-2%	-21%
Nc1c(C(=O)N2CCOCC2)sc2nc3c(cc12)CCCC3	-25%	10µM*	?	?	?	13%
S=C(NCc1ccccn1)Nc1ccc(Cl)cc1Cl	-5%	8.9µM*	13µM*	-4%	?	1%
COCCCNC(=O)Cn1c(=O)n(Cc2ccc(F)cc2)c(=O)c2sccc21	12%	-17%	1%	0%	10%	.
O=C(Nc1cccc(F)c1)C1CCCN(S(=O)(=O)c2ccccc2)C1 (configuration not stated)	18µM*	39%	4%	?	?	-3%
O=C(O)CC/C(=C/c1cccc(NC(=O)c2ccccc2Cl)c1)c1nc2ccccc2s1	2%	.	.	?	.	?
O=C(COC(=O)c1cc(C2CC2)nn1-c1ccccc1)Nc1ccccc1	.	.	.	.	.	-21%
c1ccc(-c2nc(-c3ccccn3)no2)cc1	16µM*	2.2µM*	2µM*	?	?	2%
COc1ccc(-c2nc3c([nH]2)CN(S(=O)(=O)N2CCCC2)CC3)cn1	.	.	.	.	.	23%
CSc1nc2[nH]c(=O)n(O)c(=O)c2n1Cc1ccccc1	?	.	.	18µM*	.	-16%
CCCc1cc(=O)oc2c(C)c(OCC(=O)c3ccccc3)ccc12	.	.	.	.	.	-2%
OC(c1ccccc1)(c1nc(-c2cccc(C(F)(F)F)c2)cs1)C(F)(F)F (configuration not stated)	?	.	.	?	.	-24%
C=CCN(CC(=O)NC(N)=O)Cc1ccc(OC)cc1	.	.	.	.	.	-1%
Cc1ccccc1C(=O)N1CCN(c2ccc(NC(=O)c3cccc(OC(C)C)c3)cc2)CC1	3.7µM*	45%	?	3.3µM*	16µM*	0%
CC(C)c1cnc2c(c1SCC(=O)Nc1ccc(OC(F)(F)F)cc1)c(=O)n(C)c(=O)n2C	9.2µM*	.	.	8.2µM*	.	-24%
Oc1cc2c(cc1O)[C@@H](c1ccccc1)CNCC2	?	-2%	-10%	?	11%	?
O=C(C1CCC(Cn2c(=S)[nH]c3ccccc3c2=O)CC1)N1CCN(c2ccccc2)CC1 (configuration not stated)	?	.	.	?	.	5%
CCC(C)NC(=O)C1COC2(CCN(C(=O)c3ccc(F)cc3F)CC2)N1C(=O)c1ccccc1 (configuration not stated)	.	.	.	.	.	6%
SMILES	DT40 TDP1 CPT	RORg inh	VP16 counter	DT40 TDP1 no CPT	ELG1 DNA repair	12-LOX inh
Clc1cccc(-n2ncc3c(N4CCN(Cc5ccccc5)CC4)ncnc32)c1	23µM*	.	.	?	.	?
COc1ccc(-c2nc(CNS(=O)(=O)c3ccc(F)cc3)cs2)cc1	?	.	.	18µM*	.	-8%
C=CCN1CCN(C(=O)CN2CC3CC(C2)[C@H]2CCCC(=O)N2C3)CC1 (some centres not stated)	.	.	.	.	.	29%
COc1ccc(-c2csc(NC(=O)CCn3cnc4ccccc4c3=O)n2)cc1OC	?	-34%	-26%	18µM*	7.3µM*	-17%[57.4 µM]
N#CC1=C2SCN(c3ccc(F)cc3)CN2C(=O)CC1c1cccc(F)c1 (configuration not stated)	?	?	5%	-11%	-2%	6.3µM*
Oc1ccc(C[C@H]2CN([C@@H](Cc3ccccc3)CN3CCCC3CN3C(=S)NC[C@@H]3Cc3ccccc3)C(=S)N2CC2CCCCC2)cc1 (some centres not stated)	?	.	.	16µM*	.	0%
C=CCOC(=O)c1sc(NC(=O)c2ccc(OC)cc2)nc1C	12%	6.3µM*	-13%	6%	?	-5%
S=C(NNC(=S)Nc1ccccc1)Nc1ccccc1	3.7µM*	-16%	?	3.3µM*	?	?
COCCCn1cn[nH]c1=S	?	-22%	6%	15µM*	-3%	0%
O=C(CSc1nc(C2CC2)n(-c2ccccc2)n1)N1CCN(c2ccc(F)cc2)CC1	.	.	.	.	.	15%
O=c1[nH]nnc2sc3c(c12)CCCC3	?	18%	1%	?	13µM*	9%
C/C(=N\N1CCN(C2c3ccccc3-c3ccccc32)CC1)c1ccncc1	16µM*	-16%	0%	16µM*	9%	?
CCCCNC(=O)Cn1ncc2c(C)n(Cc3cccc(Cl)c3)c(C)c2c1=O	23µM*	.	.	21µM*	.	-1%
CC(C)(C)NC(=O)CNC(=O)C1CCCCC1	.	.	.	.	.	55%
O=C1NCCOCCCN(C(=O)NCc2ccccc2)[C@H]2CCC[C@@H]12	.	.	.	.	.	33%
Clc1ccc(Cn2cc3c(n2)-c2cc4ccccc4n2C3)cc1	?	.	.	13µM*	.	.
Cc1cc(C)cc(NC(=O)c2ncoc2-c2cccs2)c1	.	.	.	.	.	-6%
COC(=O)c1ccccc1NC(=O)C1CCC(=O)N1S(=O)(=O)c1ccc(C)cc1 (configuration not stated)	-3%	-14%	-4%	-5%	-12%	3%
